From PubChem BioAssay
Sampled rows, rich in hits. Any-hit rate of the full collection: about 7.3%.
Rab9 prom act – Rab9 promoter activation | Potency, µM (highest dose often 9.22 µM), without a hit: top-dose activation, negative = inhibition, usual class: activators | AID 485297 | Huh7 Rab9 promoter-luciferase reporter, luminescence, 24 h | hit rate 2.8% among 320,000; note: % of control where 0% means no effect; nearly all actives have a fitted effect of over 60% in size
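Measured in stably transfected Huh7 cells bearing a Rab9 promoter–luciferase construct: 24 h compound treatment at 37 °C, followed by luminescence detection.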
NPC1 promoter act – activators of NPC1 promoter; Huh7 NPC1 promoter luciferase reporter, 24 h; Potency, µM (doses to about 9.22 µM), for inactives: top-dose activation, actives largely listed as activators; hit rate 2.4% among 320,000; note: % of control where 0% means no effect; nearly all actives have a fitted effect of over 60% in size
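In 1536-well qHTS, Huh7 cells harboring an NPC1 promoter–luciferase construct received compound for 24 h; activation was quantified by luminescence following luciferase reagent addition.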
KinaseGlo FLuc – blocks Kinase-Glo luciferase, a counter-screen artifact; Kinase-Glo luciferase, ATP luminescence, 8 min; AID 1379; Potency, µM (top dose mostly 38.3 µM), for the others: at the top dose activity change, negative = inhibition, actives largely listed as inhibitors; hit rate 0.28% among 200,000; note: % is set by controls: 0 for no effect and ±100 for the full control effect; nearly all actives have a fitted effect of over 60% in size
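Inhibition of Kinase-Glo luciferase light generation was assessed at 10 uM ATP in pH 7.2 imidazole buffer, with luminescence measured after eight minutes at ambient temperature.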
SMN2 splice enh – SMN2 splice variant enhancement | HEK293 SMN2-luciferase splicing reporter, luminescence, 30-36 h | Potency, µM (doses to about 46.1 µM), for the others: top-dose activity change, positive = activation, actives largely listed as activators | hit rate 2.8% among 210,000 | AID 1458; note: % of control where 0% means no effect; nearly all actives have a fitted effect of over 55% in size
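qHTS luciferase splicing reporter: luminescence rises when SMN2 exon 7 is included in transfected HEK293 cells. Compound exposure lasted 30-36 h at 37C, with 4.5 mM final sodium butyrate as control, followed by a ONE-Glo read.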
ELG1 genotoxic – induces genotoxicity in HEK293T cells with luciferase-tagged ELG1 | AID 504466 | Potency, µM (titrated, usually from 46 µM), without a hit: at the highest dose activity change, positive = activation, most hits filed as activators | HEK293T ELG1-luciferase reporter, luminescence, 16 h | hit rate 1.3% among 330,000; note: % of control where 0% means no effect; nearly all actives have a fitted effect of over 60% in size
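HEK293T cells expressing luciferase-tagged ELG1 were treated with compound or DMSO for 16 hr at 37°C. Luciferase activity was then read after 30 min with ONE-Glo at room temperature; rising signal flags genetic stress.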
FLuc counter – counter-screen for miR-21 project: firefly luciferase inhibitors or activators. P08659. purified FLuc, Km substrates, luminescence inhibition. Potency, µM (highest dose often 57.5 µM), inactives show top-dose activity change, negative = inhibition, actives largely listed as inhibitors. hit rate 6.9% among 360,000. AID 588342;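 note: plate controls were vehicle for no effect and reference inhibitor for full effect; nearly all actives have a fitted effect of over 55% in size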
Target sequence (P08659 whole entry, looked up): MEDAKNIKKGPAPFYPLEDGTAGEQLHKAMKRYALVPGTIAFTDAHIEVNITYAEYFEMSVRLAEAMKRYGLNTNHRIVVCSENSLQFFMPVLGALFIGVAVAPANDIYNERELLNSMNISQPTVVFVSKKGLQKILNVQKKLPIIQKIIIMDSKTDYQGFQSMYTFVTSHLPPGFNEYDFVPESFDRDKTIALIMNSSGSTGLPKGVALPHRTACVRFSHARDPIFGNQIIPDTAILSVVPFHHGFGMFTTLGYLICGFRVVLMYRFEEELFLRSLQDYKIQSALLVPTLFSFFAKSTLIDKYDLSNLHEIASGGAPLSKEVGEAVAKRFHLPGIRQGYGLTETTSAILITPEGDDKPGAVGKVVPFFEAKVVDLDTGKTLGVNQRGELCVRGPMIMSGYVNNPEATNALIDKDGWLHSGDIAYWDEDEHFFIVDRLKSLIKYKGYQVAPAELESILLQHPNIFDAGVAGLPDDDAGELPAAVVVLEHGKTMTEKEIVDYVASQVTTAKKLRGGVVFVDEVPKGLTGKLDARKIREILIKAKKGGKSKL
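Biochemical qHTS of compounds, final roughly 60 µM downward over six points, against 10 nM purified firefly luciferase using Km concentrations of substrates (10 uM D-luciferin, 10 uM ATP) in Tris acetate pH 7.5 buffer; luminescence output.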
Active calls of the source: *; u = inconclusive; x = no result given; [ ] = another dose, or the depositor's remark. Calls come from the whole dose curve; as a rule, active = well fitted curve in the direction sought with a large enough effect; inconclusive = small, poorly fitted or top-dose-only effect, or another doubt; inactive = no such curve, though single readings can be large; an effect the other way counts as inactive or inconclusive. Potency is the fitted concentration of half-maximal effect.

SMILES	Rab9 prom act	NPC1 promoter act	KinaseGlo FLuc	SMN2 splice enh	ELG1 genotoxic	FLuc counter
Nc1cccc2c1C(=O)N(CCOc1ccc(F)cc1)C2=O	1.6µM*	1.8µM*	x	x	2.1µM*	2.7µM*
COc1cccc(NC(=O)C(=O)N2CCOCC2)c1	u	24%	u	13µM*	u	19µM*
Cc1ccc2occ(CC(=O)Nc3ccc(S(=O)(=O)N4CCC(C)CC4)cc3)c2c1	x	x	x	7%	x	-5%
COc1ccccc1CNC(=O)C1CCN(S(=O)(=O)c2c(C)noc2/C=C/c2c(C)cc(C)cc2C)CC1	x	x	x	x	x	0%
O=C(O)c1cccc(N=NN2CCOCC2)c1	u	30%	-2%	u	9%	u
CN(C)/N=C/c1ccc(N2CCOCC2)cc1	2.5µM*	u	-19%	u	4%	17µM*
CCCCn1cnc2cc(NCc3ccccc3Cl)ccc21	x	x	x	18%	x	24µM*
Cc1cc(N2CCOCC2)ccc1/C=C1\SC(=O)N(C(C)C)C1=O	1.4µM*	1.4µM*	-7%	20%	u	3.8µM*
O=C(COc1ccc(Br)cc1)N1CCc2ccccc2C1	-3%	1%	-2%	-4%	-3%	u
COc1ccc2nc(NC(=O)c3ccccc3O)sc2c1	0.79µM*	1.3µM*	x	x	u	0.13µM*
Cc1cccc(OCC(=O)N(Cc2ccc(C(C)(C)C)cc2)Cc2ccco2)c1	x	x	x	-8%	x	3%
Cc1ccc(C(=O)ONc2ccc(N=NC(=O)c3ccccc3O)cc2)cc1	u	20%	-15%	-42%	u	12µM*
Cc1nn(-c2nnc(NCc3ccccc3)nn2)c(C)c1Br	u	23%	-6%	x	u	21µM*
COc1cc(OC)cc(-c2ncc3ccccn23)c1	4%	1%	-7%	-6%	4%	17µM*
CCc1cccc2c(C(=O)COC(=O)c3nccnc3N)c[nH]c12	u	25%	x	x	u	15µM*
CC(C)(C)c1ccc(OCC(=O)NNC(=S)NC(=O)c2ccccc2[N+](=O)[O-])c(Br)c1	-2%	1%	x	x	4%	27µM*
O=C(Nc1cccc(C(=O)N2CCN(c3ccccc3)CC2)c1)c1nsc2ccccc12	x	x	x	x	x	2.7µM*
N#Cc1c(-n2ncnc2-c2ccc(Br)cc2)sc2c1CCCCC2	x	x	x	6%	x	1.2µM*
Cc1cc(C)c(S(=O)(=O)NCCc2sc3nc(-c4ccc(F)cc4)nn3c2C)c(C)c1	x	x	x	x	x	0%
O=C1c2ccccc2S(=O)(=O)N1Cc1nc2ccccc2s1	-11%	u	-1%	-69%	16%	19µM*
Nc1nc2ccc(C(=O)N3CCCCC3)cc2s1	0%	1%	x	x	8%	-11%
COc1ccc(N2C(=O)CCC2(C#N)c2ccc(Br)cc2)cc1 (stereo not drawn)	-2%	1%	2%	-4%	4%	1%
CCc1nnc(NC(=O)c2ccc(-c3ccccc3F)o2)s1	25%	25%	1%	21%	u	-14%
NNC(=O)c1ccc(COc2ccc(Br)cc2)o1	1%	12%	x	x	-3%	-8%
O=C(Nc1nnc(CCc2ccccc2)s1)c1cccs1	u	u	2%	26%	8%	u
SMILES	Rab9 prom act	NPC1 promoter act	KinaseGlo FLuc	SMN2 splice enh	ELG1 genotoxic	FLuc counter
Cc1cc(NC(=O)CSc2nnc3ccccn23)no1	-1%	-1%	-2%	8%	-1%	0%
COC(=O)c1cc(OC)c(OC)cc1NC(=S)Nc1cccc(Cl)c1	6%	-7%	0%	-14%	0%	8%
COc1ccc(-c2nn(-c3ccccc3)cc2/C=N/Nc2ccc3ccccc3n2)cc1OC	-19%	-5%	3%	-66%	-9%	11µM*
Oc1ccc2ccccc2c1N=Nc1ccccc1F	2%	u	x	x	1%	17µM*
O=C(N/N=C/c1c[nH]c2ccccc12)c1ccn[nH]1	u	7%	-6%	27%	10%	21µM*
CCCCN=C(C)c1c(O)c2ccccc2oc1=O	4µM*	u	1%	u	u	19µM*
CCCCC(CC)c1nnc(NC(=O)c2cccs2)s1 (stereo not drawn)	-11%	-6%	2%	x	-8%	u
Cc1ccc(-c2nnc(SCc3ccccc3)o2)cc1	x	x	x	x	x	4.8µM*
CC(C)CC(=O)Nc1nc2nc(-c3ccccc3)cc(=O)n2[nH]1	x	x	x	-2%	x	u
Cc1nc2cc(NCc3nc4ccccc4n3Cc3ccccc3)ccc2n1C	0.71µM*	1.1µM*	10µM*	1%	u	0.6µM*
C/C(=N\N1C(=O)c2ccccc2NC1c1ccccc1)c1ccccc1O (stereo not drawn)	0.63µM*	u	-2%	2.8µM*	4.6µM*	3%
CCc1nc(OCc2ccco2)c2sc3nc4c(cc3c2n1)COC(C)(C)C4	0%	-1%	-3%	x	-2%	-20%
Cc1ccccc1NC(=O)C1CCN(C(=O)c2cnn(-c3ccccc3)c2-n2cccc2)CC1	x	x	x	1%	x	1%
COc1ccc(CCNC(=O)CCn2c(=O)c3ccccc3n(Cc3ccccc3F)c2=O)cc1OC	x	x	x	3%	x	-4%
Cc1nn(-c2ccccc2)c2c1N(CCCC(=O)NC(C)c1ccccc1)C(=O)CS2 (stereo not drawn)	x	x	x	x	x	-3%
O=C(Cn1nnc(-c2cccs2)n1)N1CCOCC1	4%	-3%	-2%	-1%	13%	0%
Cc1ccccc1Nc1nn2c(=O)c3ccccc3nc2s1	u	2.5µM*	-1%	16µM*	u	2.7µM*
S=C(c1ccc(-c2ccccc2Cl)o1)N1CCOCC1	u	u	-5%	32µM*	13µM*	11µM*
O=C(NCCc1ccccc1)c1ccc(-c2ccc(F)cc2)o1	1%	-6%	2%	5%	0%	21µM*
CCCCc1nnc(NC(=O)c2oc3ccc(OC)cc3c2C)s1	16%	21%	x	x	9%	-25%
CCCC(CCC)C(=O)Nc1cccc(-c2cn3cccnc3n2)c1	x	x	x	x	x	-1%
Cc1cc(C(=O)COC(=O)c2ccc(O)cc2O)c(C)n1C(C)C	3.5µM*	3.5µM*	x	x	12%	4.8µM*
COc1ccc(OC)c(NC(=O)/C=C/c2ccccc2[N+](=O)[O-])c1	1%	-2%	3%	1%	0%	u
COCCCNC(=S)NNC(=O)c1cc(-c2cccnc2)nc2ccccc12	-3%	0%	x	x	4%	11µM*
O=C(COc1ccc(Cl)cc1Cl)c1ccc[nH]1	u	u	x	x	u	17µM*
CCCc1nnc(NC(=O)c2cccc(OC)c2)s1	4.5µM*	3.2µM*	-3%	u	u	24µM*
COc1cccc(NC(=O)/C=C/c2ccccc2[N+](=O)[O-])c1	4µM*	u	-27%	3.2µM*	u	5.4µM*
C[C@@]12C[C@H](O)C3[C@H](CCC4=CC(=O)CC[C@]43C)[C@H]1CC[C@@H]2c1csc(-c2ccccc2)n1 (stereo partly drawn)	x	x	-4%[7.66 µM]	-8%[9.22 µM]	x	x
